# Test results as given in the supplement of paper PMC6555819.
# Assays:
# Test in all cases: PBM binding z-score (relative to random genomic background probes); higher = stronger binding; sequences stand for … in GC…GCGATTGACAGCGTAGAATGAAGG
# [1] = test system: FXR:RXRa (NR concentration 270 nM, RXRa partner concentration 90 nM)
# Method in brief: (§1)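 Binding buffer was PBS pH 7.4 with 2% milk, 0.02% Triton X-100, 1 mM DTT, 0.2 mg/mL BSA and 0.4 mg/ml salmon testes DNA. In it, ligand-free nuclear receptor dimers were incubated 1 h on custom Agilent 4×180K protein-binding microarrays carrying double-stranded probes. Antibodies against each partner (one per run) detected binding, and z-scores were calculated against random background probes after regression normalization of scanned fluorescence.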
# [2] = test system: LXRa:RXRa (NR concentration 270 nM, RXRa partner concentration 90 nM)
# Method in brief: as §1
# [3] = test system: LXRa homodimer (NR concentration 270 nM)
# Method in brief: as §1
# [4] = test system: LXRb:RXRa (NR concentration 270 nM, RXRa partner concentration 90 nM)
# Method in brief: as §1
# [5] = test system: LXRb homodimer (NR concentration 270 nM)
# Method in brief: as §1
# [6] = test system: PPARa:RXRa (NR concentration 270 nM, RXRa partner concentration 90 nM)
# Method in brief: as §1
# [7] = test system: PPARg:RXRa (NR concentration 180 nM, RXRa partner concentration 90 nM)
# Method in brief: as §1
# [8] = test system: PPARg:RXRa 270nM:90nM, anti-RXR (NR concentration 270 nM, RXRa partner concentration 90 nM)
# Method in brief: as §1
# [9] = test system: PPARg:RXRa 30nM:10nM, anti-RXR (NR concentration 30 nM, RXRa partner concentration 10 nM)
# Method in brief: as §1
# [10] = test system: PPARg:RXRa 90nM:30nM, anti-RXR (NR concentration 90 nM, RXRa partner concentration 30 nM)
# Method in brief: as §1
# [11] = test system: PPARg:RXRa DBDmut IVT, anti-RXR (DBD mutation: RXRa K156A/R161A, NR concentration 270 nM, RXRa partner concentration 90 nM)
# Method in brief: as §1
# [12] = test system: PPARg:RXRa IVT, anti-PPARg (NR concentration 270 nM, RXRa partner concentration 90 nM)
# Method in brief: as §1
# [13] = test system: PPARg DBDmut:RXRa IVT, anti-PPARg (DBD mutation: PPARg1 K132A/R137A, NR concentration 270 nM, RXRa partner concentration 90 nM)
# Method in brief: as §1
# [14] = test system: PPARg DBDmut IVT, anti-PPARg (DBD mutation: PPARg1 K132A/R137A, NR concentration 270 nM)
# Method in brief: as §1
# [15] = test system: PPARg homodimer (NR concentration 180 nM)
# Method in brief: as §1
# [16] = test system: PXR:RXRa (NR concentration 270 nM, RXRa partner concentration 90 nM)
# Method in brief: as §1
# [17] = test system: PXR homodimer (NR concentration 270 nM)
# Method in brief: as §1
# [18] = test system: RARa:RXR (NR concentration 270 nM, RXRa partner concentration 90 nM)
# Method in brief: as §1
# [19] = test system: RARa homodimer (NR concentration 270 nM)
# Method in brief: as §1
# [20] = test system: RARb:RXRa (NR concentration 270 nM, RXRa partner concentration 90 nM)
# Method in brief: as §1
Sequence,PBM binding z-score [1],PBM binding z-score [2],PBM binding z-score [3],PBM binding z-score [4],PBM binding z-score [5],PBM binding z-score [6],PBM binding z-score [7],PBM binding z-score [8],PBM binding z-score [9],PBM binding z-score [10],PBM binding z-score [11],PBM binding z-score [12],PBM binding z-score [13],PBM binding z-score [14],PBM binding z-score [15],PBM binding z-score [16],PBM binding z-score [17],PBM binding z-score [18],PBM binding z-score [19],PBM binding z-score [20]
CGTACTAGGTCATTGACAGGACAGTGAATAGTAA,4.65,3.15,0.997,2.29,0.27,4.07,6.36,5.47,3.06,4.93,7.67,7.54,3.72,3.85,3.05,1.64,0.269,2.54,0.282,3.67
TAGCCTTGGTCATTCAGGGGCCAGTATAGAAAGC,-0.269,-0.328,-0.573,0.134,-0.26,0.0582,-0.0299,-0.0721,-0.509,-0.279,-0.687,0.278,-0.367,-0.339,-0.308,0.0515,-0.437,0.596,-0.818,1.44
TAGACTAGGTCATGGGCCAGTATACCACGCGAAC,3.63,2.6,0.103,1.81,0.438,4.41,7.24,6.34,4.78,6.07,5.98,6.8,1.6,0.962,1.38,1.04,0.462,2.1,0.407,3.49
CGTTACGGGTCACTCCAGGTTATAGCATCGGAGT,4.94,7.62,1.6,5.34,-0.0358,4.67,3.44,4.08,1.42,2.69,2.91,3.75,0.311,-0.48,1.14,5.09,0.162,3.59,0.11,3.66
GCTGCTATGTCAACTGATGGTCAGCTAAAGCTCG,-0.296,-0.497,-0.849,-0.37,-0.729,-0.283,-0.143,-0.387,-0.655,-0.456,0.616,-0.0594,-1.42,-1.27,-1.18,-0.32,-0.913,-0.149,-1.19,0.753
ACAGACAGGTGATAAAGGTAACTCAGGCTATCAT,-0.11,-0.0181,-0.44,0.128,-0.23,0.763,1.15,1.47,0.377,1.35,-0.135,0.46,-0.885,-0.537,0.207,-0.0528,0.0239,0.267,-0.124,0.423
GCTGCTAGGTCAACTAATGGTCAGCTAAAGCTCG,3.23,2.87,0.268,2.02,0.0624,3.29,2.45,3.11,0.435,2.19,4.24,3.84,-0.334,-0.784,1.66,1.37,-0.568,2.35,-0.116,4.03
ACTTACGGGTCAATGAGGTTATAGCACGCGTATA,5.51,4.96,0.962,4.08,1.04,5.25,4.45,4.61,2.44,3.5,3.32,3.66,1.87,1.58,1.79,4.89,2.68,4.53,1.1,3.86
